In PubChem BioAssay (NCATS):
Records with an inconclusive call do not appear. The source made the active and inactive calls. Calls follow the shape of the dose curve; as a rule, active = well fitted curve in the direction sought with a large enough effect; inconclusive = small, poorly fitted or top-dose-only effect, or another doubt; inactive = no such curve, though single readings can be large; an effect the other way counts as inactive or inconclusive.

Key:
HEK293 = test: Cytotoxic Profiling of Annotated Libraries Using Quantitative High-Throughput Screening (AID 1296008); conditions: Five cell lines viability, CellTiter-Glo ATP luminescence, 48-72 h; max response: active compounds read low; also: nearly all actives have a fitted effect of over 60% in size
Procedure, shortened: (§1)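 Compounds were pin-transferred onto cells and incubated 48 or 72 hr at 37 degree Celsius, 95% humidity. CellTiter-Glo was added, plates sat 10 min at room temperature, then ATP-coupled luminescence was imaged as the viability read-out.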

HaCat = test: as above; conditions: Five cell lines viability, CellTiter-Glo ATP luminescence, 48-72 h; max response: active compounds read low
Procedure, shortened: as §1

KB-3-1 = test: as above; conditions: Five cell lines viability, CellTiter-Glo ATP luminescence, 48-72 h; max response: active compounds read low
Procedure, shortened: as §1

NIH3T3 = test: as above; conditions: Five cell lines viability, CellTiter-Glo ATP luminescence, 48-72 h; max response: active compounds read low
Procedure, shortened: as §1

C33A = test: Primary qHTS to identify gynecologic anti-cancer compounds using libraries of approved drugs and bioactive compounds (AID 1345084); conditions: Gynecologic cancer cell panel viability, ATPlite luminescence, 48 h; series mostly up to 57.5 µM; also: nearly all actives have a fitted effect of over 55% in size
Procedure, shortened: (§2)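 Cytotoxicity screen measuring ATP content by luciferase luminescence. Each compound is applied at five concentrations for 48 h at 37 C with 5% CO2.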

CAOV3 = test: as above; conditions: Gynecologic cancer cell panel viability, ATPlite luminescence, 48 h; series mostly up to 57.5 µM
Procedure, shortened: as §2

CASKI = test: as above; conditions: Gynecologic cancer cell panel viability, ATPlite luminescence, 48 h; series mostly up to 57.5 µM
Procedure, shortened: as §2

Es-2 = test: as above; conditions: Gynecologic cancer cell panel viability, ATPlite luminescence, 48 h; series mostly up to 57.5 µM
Procedure, shortened: as §2

HeLa = test: as above; conditions: Gynecologic cancer cell panel viability, ATPlite luminescence, 48 h; series mostly up to 57.5 µM
Procedure, shortened: as §2

Hek293T = test: as above; conditions: Gynecologic cancer cell panel viability, ATPlite luminescence, 48 h, control line for the selectivity index; series mostly up to 57.5 µM
Procedure, shortened: as §2

JEG-3 = test: as above; conditions: Gynecologic cancer cell panel viability, ATPlite luminescence, 48 h; series mostly up to 57.5 µM
Procedure, shortened: as §2
% is scaled to controls: 0 for no effect and ±100 for the full control effect.

CC(=O)NC1C(OC(C)(C)C2CCC3(C)C=C(C4CCC5C4(C)CC(O)C4OC(C(C)(C)O)CCC45C)CCC3O2)OC(CO)C(O)C1O (centres undefined)
inactive: max response (HEK293) -2.64% | max response (HaCat) 3.68% | max response (KB-3-1) -23.5% | max response (NIH3T3) -10.4% | Potency (C33A) | Potency (CAOV3) | Potency (CASKI) | Potency (Es-2) | Potency (HeLa) | Potency (Hek293T) | Potency (JEG-3)

C=C[C@H]1[C@H](O[C@@H]2O[C@H](CO)[C@@H](O)[C@H](O)[C@H]2O)OC=C(C(=O)OC)[C@H]1CCOC(=O)c1cc(O)c(O)c(O)c1
inactive: max response (HEK293) 0.889% | max response (HaCat) 4.92% | outcome (KB-3-1) | max response (NIH3T3) -1.02% | Potency (C33A) | Potency (CAOV3) | Potency (CASKI) | Potency (Es-2) | Potency (HeLa) | Potency (Hek293T) | Potency (JEG-3)

CC1OC(OC2C(C)OC(OC3C(OC(=O)C45CCC(C)(C)CC4C4=CCC6C7(C)CCC(OC8OC(C(=O)O)C(O)C(O)C8OC8OC(CO)C(O)C(OC9OC(C)C(O)C(O)C9O)C8O)C(C)(CO)C7CCC6(C)C4(C)CC5)OC(CO)C(O)C3O)C(O)C2O)C(O)C(O)C1O (centres undefined)
inactive: max response (HEK293) 1.99% | max response (HaCat) -14.7% | outcome (KB-3-1) | max response (NIH3T3) -18.1% | activity change, negative = cytotoxicity (C33A) 1.01% [at 6.55 µM] | activity change, negative = cytotoxicity (CAOV3) 6.9% [at 6.55 µM] | activity change, negative = cytotoxicity (CASKI) 16.9% [at 6.55 µM] | activity change, negative = cytotoxicity (Es-2) 0.662% [at 6.55 µM] | activity change, negative = cytotoxicity (HeLa) 5.48% [at 6.55 µM] | activity change, negative = cytotoxicity (Hek293T) -2.51% [at 6.55 µM] | activity change, negative = cytotoxicity (JEG-3) 4.23% [at 6.55 µM]

CC(=O)O[C@@H]1[C@@H](O)[C@H](C)O[C@@H](O[C@H]2[C@@H]3C=CO[C@@H](O[C@@H]4O[C@H](CO)[C@@H](O)[C@H](O)[C@H]4O)[C@@H]3[C@@]3(CO)O[C@@H]23)[C@@H]1OC(=O)/C=C/c1ccccc1
inactive: max response (HEK293) 2% | max response (HaCat) -6.78% | max response (KB-3-1) -1.35% | max response (NIH3T3) -1.99% | Potency (C33A) | Potency (CAOV3) | Potency (CASKI) | Potency (Es-2) | Potency (HeLa) | Potency (Hek293T) | Potency (JEG-3)

CC(C)=CCC[C@](C)(O[C@@H]1O[C@H](CO[C@@H]2O[C@H](CO)[C@@H](O)[C@H](O)[C@H]2O)[C@@H](O)[C@H](O)[C@H]1O)C1CC[C@]2(C)[C@@H]1[C@H](O)CC1[C@@]3(C)CC[C@H](O[C@@H]4O[C@H](CO)[C@@H](O)[C@H](O)[C@H]4O[C@@H]4O[C@H](CO)[C@@H](O)[C@H](O)[C@H]4O)C(C)(C)[C@@H]3CC[C@]12C (some centres undefined)
inactive: max response (HEK293) 0.0713% | max response (HaCat) 3.42% | max response (KB-3-1) -1.36% | max response (NIH3T3) 4.71% | activity change, negative = cytotoxicity (C33A) 0.112% [at 11.6 µM] | activity change, negative = cytotoxicity (CAOV3) 10.1% [at 11.6 µM] | activity change, negative = cytotoxicity (CASKI) 27.8% [at 11.6 µM] | activity change, negative = cytotoxicity (Es-2) -0.241% [at 11.6 µM] | activity change, negative = cytotoxicity (HeLa) -0.531% [at 11.6 µM] | activity change, negative = cytotoxicity (Hek293T) -3.2% [at 11.6 µM] | activity change, negative = cytotoxicity (JEG-3) -5.88% [at 11.6 µM]

NC1CCCCN(c2c(F)cc3c(=O)c(C(=O)O)cn(C4CC4)c3c2Cl)C1 (centres undefined)
inactive: max response (HEK293) -12.1% | max response (HaCat) 0.186% | max response (KB-3-1) -4.74% | max response (NIH3T3) 1.34% | Potency (C33A) | Potency (CAOV3) | Potency (CASKI) | Potency (Es-2) | Potency (HeLa) | Potency (Hek293T) | Potency (JEG-3)

O=C(Nc1ccccc1-c1cn2c(CN3CCNCC3)csc2n1)c1ccc2ccccc2n1
inactive: max response (HEK293) -4.98% | max response (HaCat) -14.7% | max response (KB-3-1) 2.25% | max response (NIH3T3) 4.15% | Potency (C33A) | Potency (CAOV3) | Potency (CASKI) | Potency (Es-2) | Potency (HeLa) | Potency (Hek293T) | Potency (JEG-3)

CC(C)CCC1(O)C(=O)C(C)(C)C(O[C@@H]2O[C@H](CO)[C@@H](O)[C@H](O)[C@H]2O)C(C)(C)C1O (some centres undefined)
inactive: max response (HEK293) -13.9% | max response (HaCat) -4.8% | max response (KB-3-1) 0.0434% | max response (NIH3T3) -0.747% | Potency (C33A) | Potency (CAOV3) | Potency (CASKI) | Potency (Es-2) | Potency (HeLa) | Potency (Hek293T) | Potency (JEG-3)

CC1(C)CC[C@]2(C(=O)O[C@@H]3O[C@H](CO)[C@@H](O)[C@H](O)[C@H]3O)CC[C@]3(C)C(=CCC4[C@@]5(C)C[C@@H](O)[C@H](O)[C@](C)(C(=O)O)C5CC[C@]43C)C2C1O (some centres undefined)
inactive: max response (HEK293) -1.42% | max response (HaCat) 1.77% | max response (KB-3-1) -4.21% | max response (NIH3T3) -9.14% | Potency (C33A) | Potency (CAOV3) | Potency (CASKI) | Potency (Es-2) | Potency (HeLa) | Potency (Hek293T) | Potency (JEG-3)

C=C[C@H]1[C@H](O[C@@H]2O[C@H](CO)[C@@H](O)[C@H](O)[C@H]2O)OC=C(C(=O)OC)[C@H]1CC(=O)O
inactive: max response (HEK293) 3.67% | max response (HaCat) -3.58% | max response (KB-3-1) -3% | max response (NIH3T3) -8.69% | Potency (C33A) | Potency (CAOV3) | Potency (CASKI) | Potency (Es-2) | Potency (HeLa) | Potency (Hek293T) | Potency (JEG-3)

C=C[C@H]1[C@H](O[C@@H]2O[C@H](CO)[C@@H](O)[C@H](O)[C@H]2O)OC=C(C(=O)OC)[C@H]1C[C@@H]1c2cc(O)c(O)cc2CCN1C(C)=O
inactive: max response (HEK293) 2.33% | max response (HaCat) 3.48% | max response (KB-3-1) -1.92% | max response (NIH3T3) -10.7% | Potency (C33A) | Potency (CAOV3) | Potency (CASKI) | Potency (Es-2) | Potency (HeLa) | Potency (Hek293T) | Potency (JEG-3)

COc1ccc(/C=C/C(=O)O[C@H]2[C@H](O[C@H]3[C@@H]4C=CO[C@@H](O[C@@H]5O[C@H](CO)[C@@H](O)[C@H](O)[C@H]5O)[C@@H]4[C@@]4(CO)O[C@@H]34)O[C@@H](C)[C@H](O)[C@H]2OC(C)=O)cc1
inactive: max response (HEK293) -1.88% | max response (HaCat) 2.92% | max response (KB-3-1) 4.98% | max response (NIH3T3) -16.4% | Potency (C33A) | Potency (CAOV3) | Potency (CASKI) | Potency (Es-2) | Potency (HeLa) | Potency (Hek293T) | Potency (JEG-3)

O=C(Nc1ccccc1)N1CCN(Cc2ccc3ccccc3n2)CC1
inactive: max response (HEK293) -11% | max response (HaCat) -4.72% | max response (KB-3-1) -4.71% | max response (NIH3T3) 1.66% | Potency (C33A) | Potency (CAOV3) | Potency (CASKI) | Potency (Es-2) | Potency (HeLa) | Potency (Hek293T) | Potency (JEG-3)

CCC(C)C(=O)OC1CC(C)C=C2C=CC(C)C(CCC(O)CC(O)CC(=O)O)C21 (centres undefined)
inactive: max response (HEK293) -0.653% | max response (HaCat) -2.56% | max response (KB-3-1) 5.43% | max response (NIH3T3) -8.16% | Potency (C33A) | Potency (CAOV3) | Potency (CASKI) | Potency (Es-2) | Potency (HeLa) | Potency (Hek293T) | Potency (JEG-3)
